Laboratory results: PubChem BioAssay AID1053 (University of Pittsburgh Molecular Library Screening Center, 2008)
“And” between values parts separate entries of the source, which are not always exact repeats. Equal values may be shown once.

target: Serine/threonine-protein kinase PLK1 (Homo sapiens) (UniProt P53350); assay: Plk1 polo box domain binding inhibitors, SAR follow-up, biochemical, fluorescence polarization, purchased analogs (AID 1053); conditions: Plk1 PBD fluorescence polarization peptide binding; at 20 µM; active compounds read high
Sequence (P53350 whole entry, looked up, the tested form may be a part): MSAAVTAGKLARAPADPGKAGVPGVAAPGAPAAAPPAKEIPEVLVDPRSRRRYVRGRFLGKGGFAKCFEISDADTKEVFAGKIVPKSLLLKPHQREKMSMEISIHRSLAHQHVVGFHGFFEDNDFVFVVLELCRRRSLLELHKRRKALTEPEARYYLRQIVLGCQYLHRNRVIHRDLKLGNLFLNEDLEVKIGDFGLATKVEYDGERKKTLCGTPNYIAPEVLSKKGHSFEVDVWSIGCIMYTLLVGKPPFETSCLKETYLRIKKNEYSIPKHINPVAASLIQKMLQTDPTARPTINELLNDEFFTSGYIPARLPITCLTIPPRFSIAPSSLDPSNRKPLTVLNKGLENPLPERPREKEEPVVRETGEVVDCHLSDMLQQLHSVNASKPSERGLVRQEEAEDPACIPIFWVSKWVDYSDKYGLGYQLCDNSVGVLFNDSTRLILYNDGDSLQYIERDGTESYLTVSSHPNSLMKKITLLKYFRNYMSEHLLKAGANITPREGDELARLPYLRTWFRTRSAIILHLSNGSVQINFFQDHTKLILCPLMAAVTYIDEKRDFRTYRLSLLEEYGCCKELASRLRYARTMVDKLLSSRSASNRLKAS

inhibition, inactive:
CCOC(=O)c1ccc(NC(=O)c2cc3ccccc3c(=O)o2)cc1 -35.6%
CCn1nc(-c2ccc(C)cc2)nc2c(=O)n(C)c(=O)nc1-2 16.7%
CCN(CC)CCOC(=O)c1ccc(N=Cc2c(O)n(C)c(=O)[nH]c2=O)cc1 -180%
COc1ccc(C(=O)COC(=O)c2ccc(NC(=O)c3ccccc3)cc2)cc1 40.3%
CCOC(=O)c1ccc(N=Cc2c(O)n(Cc3ccc4c(c3)OCO4)c(=O)[nH]c2=O)cc1 -19.4%
CCCCCC(=O)N(CN1C(=O)c2ccccc2C1=O)c1ccccc1OC -35.4%
Cc1ccc(-c2nnc3[nH]c(=O)n(C)c(=O)c3n2)cc1 -28.5% and -24.3%
CCCOC(=O)c1ccc(NC(=O)c2ccc(OC)c([N+](=O)[O-])c2)cc1 -17.9%
CC(=O)N(CN1C(=O)c2ccccc2C1=O)c1cc(Br)ccc1C -56.1%
